According to PubChem BioAssay (EPA / NIEHS):
Records with an inconclusive call do not appear. The source made the active and inactive calls. Rule for the calls, unless noted: active = hit-call score of the fitted dose curve at least 0.9, where 1 is the maximum; inactive = score below 0.9.

Experiments:
[1] = CCTE_Shafer_MEA_dev_firing_rate_mean: CCTE's Neural Network Formation Assay for Mean Firing Rate, Shafer Lab (AID 2284031)
Summary of the method: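 Primary rat cortical neurons on 48-well MEA plates, exposed from plating day 0 with dosing renewed on DIV 5 and 9. Mean well firing rate over active electrodes, recorded days 5, 7, 9, 12, summarised as trapezoidal AUC.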

[2] = CCTE_Shafer_MEA_dev_per_burst_spike_percent: CCTE's Neural Network Formation Assay for Percent of Spikes in a Burst, Shafer Lab (AID 2284032)
Summary of the method: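 Rat primary cortical neurons on 16-electrode MEA wells, dosed from plating day 0 for 12 days with renewal on DIV 5 and 9; spikes-in-bursts percentage averaged over bursting electrodes, collapsed as AUC across days 5, 7, 9, 12; loss direction versus DMSO.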

[3] = CCTE_Shafer_MEA_dev_active_electrodes_number: CCTE's Neural Network Formation Assay for Number of Active Electrodes, Shafer Lab (AID 2284040; active = hit-call score of the fitted dose curve at least 0.9, where 1 is the maximum)
Summary of the method: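 Primary rat cortical neurons on 16-electrode MEA wells, exposed from day 0 through day 12 with compound renewed at DIV 5 and 9 feeds. Active electrodes (mean firing ≥5 spikes/min) counted at DIV 5, 7, 9, 12; trapezoidal AUC across days, loss-of-signal versus DMSO.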

[4] = CCTE_Shafer_MEA_dev_burst_rate: CCTE's Neural Network Formation Assay for Burst Rate, Shafer Lab (AID 2284042)
Summary of the method: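 Primary rat cortical neurons on PEI-coated 48-well MEA plates (laminin added with cells at plating) (16 electrodes/well), exposed from plating to day 12, dosing renewed at DIV 5 and 9. Burst rate averaged over active electrodes, recorded DIV 5, 7, 9, 12, summarized as AUC; loss versus DMSO.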

[5] = CCTE_Shafer_MEA_dev_bursting_electrodes_number: CCTE's Neural Network Formation Assay for Number of Bursting Electrodes, Shafer Lab (AID 2284043; active = hit-call score of the fitted dose curve at least 0.9, where 1 is the maximum)
Summary of the method: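 Primary rat cortical neurons were cultured on PEI-coated 48-well MEA plates (16 electrodes/well) and exposed from plating through day 12, with compound renewed at feeds on DIV 5 and 9. Electrodes bursting ≥1 per 2 min were counted on DIV 5, 7, 9, 12; trapezoidal AUC taken.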

[6] = CCTE_Shafer_MEA_dev_per_burst_interspike_interval: CCTE's Neural Network Formation Assay for Burst Interspike Interval, Shafer Lab (AID 2284044)
Summary of the method: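 Readout is the average time between spikes inside single-electrode bursts, taken as a well mean across bursting electrodes. Cortical neurons from rat developed networks on MEA plates under continuous 12-day exposure; recordings on days 5, 7, 9 and 12 were integrated by trapezoidal AUC.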

[7] = CCTE_Shafer_MEA_dev_burst_duration_mean: CCTE's Neural Network Formation Assay for Mean Burst Duration, Shafer Lab (AID 2284045)
Summary of the method: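 Primary rat cortical neurons on PEI-coated 16-electrode MEA wells, exposed from plating through day 12 with compound renewed at DIV 5 and 9; spontaneous activity recorded days 5, 7, 9, 12. Well-mean burst duration collapsed as trapezoidal AUC, fitted for loss versus DMSO.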

[8] = CCTE_Shafer_MEA_dev_interburst_interval_mean: CCTE's Neural Network Formation Assay for Mean Interburst Interval, Shafer Lab (AID 2284046);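 note: well-mean interburst interval of bursting electrodes as AUC over four recording days; curve fitted for decrease in interburst interval relative to DMSO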
Summary of the method: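 Recordings on days 5, 7, 9 and 12 give well-mean interburst interval across actively bursting electrodes, summarized as area under the curve. Cultures: rat cortical neurons, continuous exposure from day 0, compound renewed at feeds; decrease analyzed versus DMSO.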

[9] = CCTE_Shafer_MEA_dev_inter_network_spike_interval_mean: CCTE's Neural Network Formation Assay for Mean Inter-network Spike Interval, Shafer Lab (AID 2284047)
Summary of the method: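 Primary rat cortical neurons on 16-electrode MEA wells, exposed from plating day 0 through DIV 12, compound renewed at DIV 5 and 9 media changes. Mean interval between network-spike peaks recorded DIV 5, 7, 9, 12; collapsed as trapezoidal AUC, fitted downward versus DMSO.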

[10] = CCTE_Shafer_MEA_dev_network_spike_number: CCTE's Neural Network Formation Assay for Number of Network Spikes, Shafer Lab (AID 2284048)
Summary of the method: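 Primary rat cortical neurons were seeded at 1.5 x 10^5 cells/well on PEI-coated 16-electrode MEA wells with laminin, exposed from plating day 0, compound renewed at DIV 5 and 9. Network spikes were recorded on days 5, 7, 9, 12 and summarized as trapezoidal AUC versus DMSO.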

[11] = CCTE_Shafer_MEA_dev_network_spike_peak: CCTE's Neural Network Formation Assay for Mean Number of Electrodes in Network Spike, Shafer Lab (AID 2284049)
Summary of the method: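 Continuous 12-day exposure of rat cortical cultures, starting at plating, on MEA plates. Endpoint: electrodes participating in network-spike peaks, AUC across DIV 5–12, DMSO as negative control.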

[12] = CCTE_Shafer_MEA_dev_spike_duration_mean: CCTE's Neural Network Formation Assay for Mean Spike Duration, Shafer Lab (AID 2284051);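 note: mean network spike duration pooled as area under curve over DIV 5 to 12 recordings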
Summary of the method: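 Primary rat cortical neurons on 16-electrode MEA wells (PEI-coated, laminin in plating drop), exposed from plating through DIV 12 with compound renewed at DIV 5 and 9. Mean network-spike duration recorded DIV 5, 7, 9, 12; trapezoidal AUC across days, DMSO baseline.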

[13] = CCTE_Shafer_MEA_dev_network_spike_duration_std: CCTE's Neural Network Formation Assay for Standard Deviation of Network Spike Duration, Shafer Lab (AID 2284052);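 note: area under curve of spike duration SD across recording days 5 to 12; hits are decreases in network spike duration SD versus DMSO vehicle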
Summary of the method: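 Primary rat cortical neurons on PEI-coated 16-electrode MEA wells, exposed from plating day 0 through day 12 with compound renewed at DIV 5 and 9. Network spike duration SD recorded on days 5, 7, 9, 12, collapsed as trapezoidal AUC; loss-of-signal fit versus DMSO.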

[14] = CCTE_Shafer_MEA_dev_per_network_spike_spike_number_mean: CCTE's Neural Network Formation Assay for Mean Number of Spikes in a Network Spike, Shafer Lab (AID 2284053)
Summary of the method: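 Primary rat cortical neurons on 48-well, 16-electrode MEA plates were exposed from plating to DIV 12, with dosing renewed on DIV 5 and 9. Spikes per network spike (0.05 s peak window) were recorded on DIV 5, 7, 9 and 12 and collapsed as trapezoidal AUC versus DMSO.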

[15] = CCTE_Shafer_MEA_dev_per_network_spike_spike_percent: CCTE's Neural Network Formation Assay for Percent of Spikes in a Network Spike, Shafer Lab (AID 2284054)
Summary of the method: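 Primary rat cortical neurons on 16-electrode MEA wells (PEI-coated, laminin at plating), exposed from day 0 with renewal at DIV 5 and 9; spikes within 0.05 s of network-spike peaks over total spikes, AUC across days 5, 7, 9, 12.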

[16] = CCTE_Shafer_MEA_dev_LDH: CCTE's Lactate Dehydrogenase Assay for Cytotoxicity in the Neural Network Formation Assay, Shafer Lab (AID 2284068; active = hit-call score of the fitted dose curve at least 0.9, where 1 is the maximum;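 note: exposure for twelve days from plating with re-dosing on DIV 5 and 9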)
Summary of the method: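 Primary rat cortical neurons were plated on PEI/laminin MEA plates and exposed from day 0 for twelve days, with compound renewed at DIV 5 and 9. Cytotoxicity was determined by spectrophotometric LDH assay relative to DMSO.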

[17] = CCTE_Shafer_MEA_dev_AB: CCTE's Alamar Blue Assay for Cytotoxicity in the Neural Network Formation Assay, Shafer Lab (AID 2284083; active = hit-call score of the fitted dose curve at least 0.9, where 1 is the maximum;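 note: twelve days of exposure from plating with re-dosing on DIV 5 and 9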)
Summary of the method: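 Primary rat cortical neurons on PEI-coated 48-well MEA plates, 1.5 x 10^5 cells/well in laminin drop; compound exposure from day 0 of plating for twelve days, renewed at medium changes on DIV 5 and 9. Viability read as resazurin reduction by fluorescence, relative to DMSO.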

[18] = CCTE_Shafer_MEA_dev_mutual_information_norm: CCTE's Neural Network Formation Assay for Mutual Information Normalization, Shafer Lab (AID 2284091)
Summary of the method: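 Rat cortical cultures, 48-well MEA, continuous exposure DIV 0–12 with full media/compound change DIV 5 and 9. Readout: inter-electrode mutual information, AxIS adaptive spike detection; AUC across DIV 5/7/9/12 recordings; DMSO baseline, negative fitting direction.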

[19] = CCTE_Shafer_MEA_dev_correlation_coefficient_mean: CCTE's Neural Network Formation Assay for Mean Correlation Coefficient, Shafer Lab (AID 2284093)
Summary of the method: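 Spontaneous activity recorded on days 5, 7, 9 and 12 post-plating; pairwise spike correlations are averaged across active electrodes and collapsed to an area-under-curve. Rat cortical cultures are dosed from plating through 12 days, with compound renewed at media changes.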

[20] = UKN2_HCS_IMR90_neural_migration: University of Konstanz (UKN) Leist Lab Neural Crest Cell Migration Assay in human induced IMR90 Pluripotent Stem Cells (UKN2) (AID 2284204); conditions: actives raise or lower the signal
Summary of the method: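 iPSC-derived IMR90 neural crest cells on PLO/laminin/fibronectin were seeded around silicone stoppers; after stopper removal, migration in N2-S medium with EGF and FGF ran 24 h before 24 h chemical exposure. Calcein-AM/Hoechst high-content imaging; bidirectional fit versus DMSO.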

[21] = IUF_NPC1b_proliferation_BrdU_72hr: Leibniz Research Institute for Environmental Medicine (IUF) 72-hour Neural Progenitor Cell Bromodeoxyuridine (BrdU) Proliferation Assay (NPC1b) (AID 2284207)
Summary of the method: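 hNPC spheres (primary, GW 16-19 fetal cortex), single sphere/well, EGF+FGF medium; 72 h compound, no renewal; BrdU pulse last 16 h; luminescent ELISA; activity vs DMSO baseline; growth-factor withdrawal as positive control.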

[22] = IUF_NPC1a_proliferation_area_72hr: Leibniz Research Institute for Environmental Medicine (IUF) 72-hour Neural Progenitor Cell Proliferation Area Assay (NPC1a) (AID 2284208)
Summary of the method: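 hNPC spheres (human fetal cortex, GW 16-19), one per poly-Hema U-bottom well; EGF+FGF medium; dosed day 0, no re-dosing; 72 h, 37C, 5% CO2; phase-contrast sphere area; DMSO = baseline; minus-GF = positive ctrl.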

[23] = IUF_NPC1_viability_72hr: Viability Assessment at 72 hours in the Leibniz Research Institute for Environmental Medicine (IUF) Neural Progenitor Cell Proliferation Assay (NPC1) (AID 2284209)
Summary of the method: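 Single spheres (0.25-0.35 mm) of human fetal cortex-derived neural progenitor cells were grown in proliferation medium with EGF and FGF at 37C and 5% CO2. They were exposed for 72 h without renewal, and viability was read by alamar blue resorufin fluorescence.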

Measured: AC50

CCc1ccccc1
inactive: [1] | [2] | [3] | [4] | [5] | [6] | [7] | [8] | [9] | [10] | [11] | [12] | [13] | [14] | [15] | [18] | [19] | [20] | [22] | [23]
active: [16] 299 nM | [17] 476 nM | [21] 12.7 µM
